{"source": "the supplement of paper PMC8387472"}
{"compound": "CCCCOc1c(C(=O)c2c(F)cc(C)cc2F)c[nH]c2nncc1-2", "experiment": "fraction of 1-bp insertions among edited reads; higher = more 1-bp insertion outcomes", "conditions": "mESC; 2uM; 72 h treatment, harvest day 5"}
{"target": "32.0 (DMSO control at this site: 1-bp insertion 0.03, MH deletion 0.85, edited 0.898) AGAAGTCCAGGATCAGGGGGACTGGGGTCGGGAGGGTGGGGCAGGAAGGAAGCCAGAATCA", "fraction of 1-bp insertions among edited reads": 0.0115}
{"target": "26.0 (DMSO control at this site: 1-bp insertion 0.518, MH deletion 0.262, edited 0.026) AGGGCGCGCCCCACGCACTCTGCGGCAAGTCCCTCTGCGGCAAGTCCTCGGCCCGGAAGAC", "fraction of 1-bp insertions among edited reads": 0.513}
{"target": "34.0 (DMSO control at this site: 1-bp insertion 0.184, MH deletion 0.385, edited 0.103) ATTATAGGACCCTGAGGGAGCAGAGATGTGGGAATGGGGGCCGAGCCAATTGTGATGTAAG", "fraction of 1-bp insertions among edited reads": 0.172}
{"target": "18.0 (DMSO control at this site: 1-bp insertion 0.114, MH deletion 0.789, edited 0.094) GCGCAAGTGCATAAGTTTTTCTTAAGGCGTGCCTTTAAGGCGTGCCTTTGTCGGTCCTGGA", "fraction of 1-bp insertions among edited reads": 0.103}
{"target": "41.0 (DMSO control at this site: 1-bp insertion 0.022, MH deletion 0.754, edited 0.115) AAAGAGACAGCAGGTATGAATCCATCTTCCTGACCCTTGGGACCAGCCGGGGCAGTGAAGC", "fraction of 1-bp insertions among edited reads": 0.0252}
{"target": "47.0 (DMSO control at this site: 1-bp insertion 0.095, MH deletion 0.585, edited 0.118) GAGTGGTCCCGAGCCAGGAACTGTGTGTGTTGCAGGGGGGCAGTAACTCCCCAACTCCCTC", "fraction of 1-bp insertions among edited reads": 0.121}
